TRPML1 inh: human mucolipin-1 channel inhibition; activity change, negative = inhibition, % (no concentration beside the values); TRPML1-inducible cells, Ca2+ dye fluorescence, FDSS; stronger effect = lower value; inhibition of EC80 agonist-evoked calcium signal; 390,000 compounds, 0.02% hits; Q9GZU1; in the data active = activity change below about -50%; inconclusive = between about -30% and that limit;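 also: stimulus is agonist 54-4 at its EC80 concentration; % is scaled to controls: 0 for no effect and ±100 for the full control effect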
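TRPML1-DL cells, Tet-induced overnight (~16 h, 37 °C) at 1,500 cells/well, were loaded with Ca8 no-wash dye plus quencher for 45-90 min at room temperature. Compounds were pinned during FDSS kinetic reading; agonist 54-4 at EC80 (4 uM final) then added.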
KCNH2 3.1 block: inhibitors of human KCNH2 3.1 potassium channel isoform; activity change, % (tested at about 1.8 µM); 340,000 compounds, 0.95% hits; U2OS KCNH2 3.1, thallium flux FluxOr; stronger effect = lower value;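 active = maximum activity change below -70%; inconclusive = maximum activity change from -70% to -50%; inactive = maximum activity change above -50%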;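 also: thallium influx rate constant from kinetic fluorescence after stimulation buffer; % is scaled to controls: 0 for no effect and ±100 for the full control effect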
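FluxOr-based Tl+ influx in U2OS cells transduced with KCNH2 3.1 virus; rate constants normalized to DMSO controls.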
TRPML1 agonist: agonists of human TRPML1 channel | TRPML1-expressing cells, Ca2+ dye fluorescence, FDSS | activation, % (no concentration beside the values) | 410,000 compounds, 0.12% hits | AID 624414; in the data active = activation above about 50%; inconclusive = mostly about 30% to 49%; also: 0% is about no effect
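In this qHTS format, compounds were pin-transferred onto Ca8-dye-loaded TRPML1-DL cells induced with Tet overnight, and intracellular Ca2+ fluorescence was recorded kinetically for 110 s after a 10 s baseline. A subsequent 4uM final 54-4 (EC80) addition followed by a second 110 s read served as the antagonist phase.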
TRPV1 ag: agonists of human vanilloid receptor 1 (TRPV1). TRPV1-expressing cells, Fluo-8 calcium influx, agonist mode. Q8NER1. activation, % at 8.33 µM. AID 540275. 320,000 compounds, 0.19% hits; in the data active = activation above about 80%; inconclusive = between about 30% and that limit; also: 0% is about no effect
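TRPV1-expressing cells were cultured overnight at 35.5C and loaded with Fluo-8 calcium dye for 40 to 90 min at room temperature. After a 10 s baseline, compound was added and calcium influx was read kinetically for 3 min (ex 480/em 520 nm).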
TRPV1 potentiator: human TRPV1 potentiation; Q8NER1; TRPV1-expressing cells, Fluo-8 calcium influx, capsaicin EC20 potentiation; potentiation, % at 8.33 µM; 320,000 compounds, 0.02% hits; AID 540277; in the data active = potentiation above about 80%; inconclusive = between about 30% and that limit; also: 0% is about no effect
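Cells expressing TRPV1 were dye-loaded with Fluo-8 and read kinetically: 10 s baseline, 3 min after compound (agonist portion), then 2 min after EC20 capsaicin (allosteric enhancer portion). Calcium-bound dye fluorescence at 480/520 nm.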
hERG WT inh: inhibitors of human wildtype KCNH2 potassium channel; activity change, % at 1.84 µM; AID 720551; U2OS, BacMam KCNH2, thallium flux FluxOr; stronger effect = lower value; 340,000 compounds, 0.37% hits;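 active = maximum activity change below -70%; inconclusive = maximum activity change between -70% and -50%; inactive = maximum activity change above -50%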; also: % is scaled to controls: 0 for no effect and ±100 for the full control effect
Target sequence (Q12809 whole entry, looked up): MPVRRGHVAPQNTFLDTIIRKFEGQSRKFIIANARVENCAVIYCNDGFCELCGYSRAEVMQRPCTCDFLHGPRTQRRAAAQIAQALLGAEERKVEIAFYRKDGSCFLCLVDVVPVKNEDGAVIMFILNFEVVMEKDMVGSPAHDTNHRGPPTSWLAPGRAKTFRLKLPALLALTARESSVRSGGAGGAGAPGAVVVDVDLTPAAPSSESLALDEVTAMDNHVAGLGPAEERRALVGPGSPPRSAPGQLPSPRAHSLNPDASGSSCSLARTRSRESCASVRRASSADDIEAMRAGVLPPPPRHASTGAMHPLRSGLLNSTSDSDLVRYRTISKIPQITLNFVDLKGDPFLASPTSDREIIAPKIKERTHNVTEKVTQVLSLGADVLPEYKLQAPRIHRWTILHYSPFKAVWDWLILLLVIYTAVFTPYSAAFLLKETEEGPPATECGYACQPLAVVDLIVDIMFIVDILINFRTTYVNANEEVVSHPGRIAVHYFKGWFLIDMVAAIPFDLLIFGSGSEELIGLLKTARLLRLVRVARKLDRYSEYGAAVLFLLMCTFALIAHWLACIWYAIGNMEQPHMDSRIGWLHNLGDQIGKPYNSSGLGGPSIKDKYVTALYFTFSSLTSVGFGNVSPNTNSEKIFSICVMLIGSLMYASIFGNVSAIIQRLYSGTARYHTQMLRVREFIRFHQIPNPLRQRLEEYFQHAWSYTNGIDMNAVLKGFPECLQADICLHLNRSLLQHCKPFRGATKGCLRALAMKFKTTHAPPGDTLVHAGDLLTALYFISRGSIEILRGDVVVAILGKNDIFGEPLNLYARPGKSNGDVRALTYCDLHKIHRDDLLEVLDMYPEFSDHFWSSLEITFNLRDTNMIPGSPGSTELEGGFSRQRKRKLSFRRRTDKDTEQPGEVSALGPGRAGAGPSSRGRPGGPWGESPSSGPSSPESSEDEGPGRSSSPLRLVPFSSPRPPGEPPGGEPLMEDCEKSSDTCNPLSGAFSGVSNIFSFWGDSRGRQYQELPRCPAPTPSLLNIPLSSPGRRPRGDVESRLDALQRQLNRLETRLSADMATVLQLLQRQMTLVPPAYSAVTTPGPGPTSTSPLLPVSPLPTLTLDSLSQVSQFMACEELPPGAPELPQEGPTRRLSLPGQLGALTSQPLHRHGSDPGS
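U2OS cells transduced with wild-type KCNH2 virus are loaded with FluxOr dye for 45 min, and thallium flux is measured in kinetic reads before and after stimulation buffer. Rate constants are normalized to DMSO controls.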
Starred values were filed as active, the others as inactive. Most compounds without a hit are left out; they make up all but 1.3% or so of the library.

Results for O=C(Nc1cccc(-c2cccc(F)c2)c1)C1CCN(C2CCC2)CC1 ?
TRPML1 inh: 29; KCNH2 3.1 block: -91*; TRPML1 agonist: 10; TRPV1 ag: 7; TRPV1 potentiator: -16; hERG WT inh: -97*

How did O=C(Nc1ccc(Br)cc1F)c1ccc2nc(CCc3ccccc3)oc2c1 do in these assays?
TRPML1 inh: -9; TRPML1 agonist: -1

What do the screens show for `COC(=O)c1ccc(CSc2c(C(C)C)cnc3c2c(=O)n(C)c(=O)n3C)cc1`?
TRPML1 inh: 28; TRPML1 agonist: 4

Results for Cc1ncoc1C(=O)NC1CC(C)(C)Cc2c1cnn2-c1ccc(F)cc1 (configuration not stated) ?
TRPML1 inh: -2; KCNH2 3.1 block: 15; TRPML1 agonist: 0; TRPV1 ag: 85*; TRPV1 potentiator: 2; hERG WT inh: 2

Results for CC(C)Cn1cnc2c(c(-c3ccccc3)c(-c3ccccc3)n2Cc2ccco2)c1=N ?
TRPML1 inh: 54; KCNH2 3.1 block: -101*; TRPML1 agonist: 5; TRPV1 ag: 5; TRPV1 potentiator: -7; hERG WT inh: -74*

What do the screens show for `CC(C)(C)n1ncc2c(=O)n(Cc3ccccc3C(F)(F)F)cnc21`?
TRPML1 inh: -5; TRPML1 agonist: 5

What do the screens show for `CCc1ccc(NC(=O)C2CCN(C(=O)[C@@H]3Cc4ccccc4CN3)CC2)cc1`?
TRPML1 inh: -3; KCNH2 3.1 block: -40; TRPML1 agonist: 0; TRPV1 ag: 18; TRPV1 potentiator: -17; hERG WT inh: -18

How did CCc1nnc(NC(=O)c2cc(-c3ccco3)nc3ccccc23)s1 do in these assays?
TRPML1 inh: -10; KCNH2 3.1 block: 10; TRPML1 agonist: -1; TRPV1 ag: 1; TRPV1 potentiator: 18; hERG WT inh: 2

How did O=c1cc(N2CCCCC2)c(-c2ccccc2)nn1Cc1ccccc1 do in these assays?
TRPML1 inh: -8; KCNH2 3.1 block: -31; TRPML1 agonist: 3; TRPV1 ag: 81*; TRPV1 potentiator: 2; hERG WT inh: -2

How did O=S(=O)(Nc1ccc(-c2ccc(N3CCCCC3)nn2)cc1)c1ccc(OC(F)(F)F)cc1 do in these assays?
TRPML1 inh: 8; TRPML1 agonist: 28

Results for COc1ccc(CNc2oc(/C=C/c3cc(OC)c(OC)c(OC)c3)nc2C#N)cc1 ?
TRPML1 inh: 2; TRPML1 agonist: 16

Results for CC1=C(C(N)=O)C(c2ccccn2)n2nc(-c3ccccc3Cl)nc2N1 (configuration not stated) ?
TRPML1 inh: 7; KCNH2 3.1 block: -170*; TRPML1 agonist: 0; TRPV1 ag: -1; TRPV1 potentiator: 14; hERG WT inh: -146*

Results for Cc1ccc(OC(=O)c2cc(-c3ccc4c(c3)OCCO4)on2)c(C)c1 ?
TRPML1 inh: 18; TRPML1 agonist: 1

How did O=C(Cc1cccc(F)c1)NO do in these assays?
TRPML1 agonist: 0

What do the screens show for `N#Cc1nc(COc2ccc(Br)cc2)oc1N1CCN(Cc2ccccc2)CC1`?
TRPML1 inh: 4; KCNH2 3.1 block: -19; TRPML1 agonist: 1; TRPV1 ag: 3; TRPV1 potentiator: 4; hERG WT inh: -8

How did CC(C)NC(=O)C12CC3CC(C1)CC(C(=O)NC(C)C)(C3)C2 do in these assays?
TRPML1 inh: 6; KCNH2 3.1 block: -88*; TRPML1 agonist: 0; TRPV1 ag: -2; TRPV1 potentiator: 15; hERG WT inh: 16

Results for OCC1(CCc2ccccc2)CCN(Cc2cc(F)ccc2-n2cccn2)CC1 ?
TRPML1 inh: -12; KCNH2 3.1 block: -99*; TRPML1 agonist: -1; TRPV1 ag: 6; TRPV1 potentiator: -18; hERG WT inh: -28

What do the screens show for `CCc1ccc(N2CCN(CCNC(=O)Nc3ccc(OC)cc3)CC2)cc1`?
TRPML1 inh: 24; KCNH2 3.1 block: -94*; TRPML1 agonist: -1; TRPV1 ag: 12; TRPV1 potentiator: -22; hERG WT inh: -26

What do the screens show for `CCN(CC)S(=O)(=O)c1ccc2c(c1)N(CC(=O)N1CCN(c3cccc(C)c3C)CC1)C(=O)CO2`?
TRPML1 inh: 1; TRPML1 agonist: 0

How did COc1ccc(CN2CCN(CCSc3ccc(C)cc3)CC2)c(OC)c1OC do in these assays?
TRPML1 inh: -16; KCNH2 3.1 block: -77*; TRPML1 agonist: 0; TRPV1 ag: -1; TRPV1 potentiator: 10; hERG WT inh: 52

Results for CS(=O)(=O)N1CCN(C(=O)C2c3ccccc3Oc3ccccc32)CC1 ?
TRPML1 inh: -18; KCNH2 3.1 block: -185*; TRPML1 agonist: 1; TRPV1 ag: 0; TRPV1 potentiator: -6; hERG WT inh: 34

What do the screens show for `COc1ccc(NC(=O)c2ccc(CN3CCN(c4ccccc4)CC3)cc2)cc1`?
TRPML1 inh: -17; KCNH2 3.1 block: inconclusive; TRPML1 agonist: 1; TRPV1 ag: 15; TRPV1 potentiator: 3; hERG WT inh: 13

How did CN1CCC(=O)N([C@H](CSc2ccccc2)c2ccccc2)CC1 do in these assays?
TRPML1 inh: -6; KCNH2 3.1 block: -124*; TRPML1 agonist: 1; TRPV1 ag: 3; TRPV1 potentiator: -3; hERG WT inh: 13

How did COc1ccccc1CNC(=O)CCC(=O)N1CC2CCCN2c2ccccc21 (configuration not stated) do in these assays?
TRPML1 inh: -13; TRPML1 agonist: 0

How did O=C(O)c1[nH]c2ccc([N+](=O)[O-])cc2c1-c1ccccc1 do in these assays?
KCNH2 3.1 block: -194*; TRPV1 ag: 0; TRPV1 potentiator: 9; hERG WT inh: 0

What do the screens show for `C1=C/C(=C2/C=Cc3ccccc32)c2ccccc2N1`?
TRPML1 agonist: -1

How did CSc1ccc(CN2CCC(CO)(CCOc3ccccc3)CC2)cc1 do in these assays?
KCNH2 3.1 block: -100*; TRPV1 ag: 1; TRPV1 potentiator: 12; hERG WT inh: -110*

Results for Cc1cc(C)nc(/N=C(\N)Nc2ccc(SC(F)F)cc2)n1 ?
TRPML1 inh: -13; KCNH2 3.1 block: -20; TRPML1 agonist: 54*; TRPV1 ag: 16; TRPV1 potentiator: -22; hERG WT inh: 33

Results for CCc1ccc(CN2CCC(n3nccc3NC(=O)C3CCCC3)CC2)cc1 ?
TRPML1 inh: -7; KCNH2 3.1 block: -75*; TRPML1 agonist: 1; TRPV1 ag: 12; TRPV1 potentiator: -4; hERG WT inh: -30

How did CCOC(=O)C1CCCN(S(=O)(=O)c2cc(-c3onc(C)c3C)ccc2OC)C1 (configuration not stated) do in these assays?
TRPML1 inh: 32; TRPML1 agonist: 0

Compound activity as filed in PubChem BioAssay.
